Source: PubChem (several laboratories)
In the library only some 0.51% were active in any assay of this set; here they are far more common.
Tat transport = inhibitors of E. coli Tat protein transport; E. coli MC4100 TorA-mCherry Tat export, fluorescence; inhibition, % at 10 µM; 340,000 tested, 0.036% active;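 active = mean replicate inhibition at least 50% and at least half of replicates individually reaching 50%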;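 note: exported cargo escapes ClpAP degradation while cytoplasmic cargo is degraded and loses fluorescence; 0% = median of neutral control wells and 100% = median of NaSCN control wells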
p-CIP stab down = p/CIP protein destabilization | F442A p/CIP-EGFP cells, EGFP fluorescence, 16 h | 290,000 tested, 0.01% active | AID 1984 | decrease of EGFP signal, % at 10 µM;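 active = EGFP signal decrease of at least 30% at 10 µM or well 3 SD below plate mean, unless failing retest; inactive = the rest, including hits failing retest or dose response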
Target sequence (Q05BA5 1-1403): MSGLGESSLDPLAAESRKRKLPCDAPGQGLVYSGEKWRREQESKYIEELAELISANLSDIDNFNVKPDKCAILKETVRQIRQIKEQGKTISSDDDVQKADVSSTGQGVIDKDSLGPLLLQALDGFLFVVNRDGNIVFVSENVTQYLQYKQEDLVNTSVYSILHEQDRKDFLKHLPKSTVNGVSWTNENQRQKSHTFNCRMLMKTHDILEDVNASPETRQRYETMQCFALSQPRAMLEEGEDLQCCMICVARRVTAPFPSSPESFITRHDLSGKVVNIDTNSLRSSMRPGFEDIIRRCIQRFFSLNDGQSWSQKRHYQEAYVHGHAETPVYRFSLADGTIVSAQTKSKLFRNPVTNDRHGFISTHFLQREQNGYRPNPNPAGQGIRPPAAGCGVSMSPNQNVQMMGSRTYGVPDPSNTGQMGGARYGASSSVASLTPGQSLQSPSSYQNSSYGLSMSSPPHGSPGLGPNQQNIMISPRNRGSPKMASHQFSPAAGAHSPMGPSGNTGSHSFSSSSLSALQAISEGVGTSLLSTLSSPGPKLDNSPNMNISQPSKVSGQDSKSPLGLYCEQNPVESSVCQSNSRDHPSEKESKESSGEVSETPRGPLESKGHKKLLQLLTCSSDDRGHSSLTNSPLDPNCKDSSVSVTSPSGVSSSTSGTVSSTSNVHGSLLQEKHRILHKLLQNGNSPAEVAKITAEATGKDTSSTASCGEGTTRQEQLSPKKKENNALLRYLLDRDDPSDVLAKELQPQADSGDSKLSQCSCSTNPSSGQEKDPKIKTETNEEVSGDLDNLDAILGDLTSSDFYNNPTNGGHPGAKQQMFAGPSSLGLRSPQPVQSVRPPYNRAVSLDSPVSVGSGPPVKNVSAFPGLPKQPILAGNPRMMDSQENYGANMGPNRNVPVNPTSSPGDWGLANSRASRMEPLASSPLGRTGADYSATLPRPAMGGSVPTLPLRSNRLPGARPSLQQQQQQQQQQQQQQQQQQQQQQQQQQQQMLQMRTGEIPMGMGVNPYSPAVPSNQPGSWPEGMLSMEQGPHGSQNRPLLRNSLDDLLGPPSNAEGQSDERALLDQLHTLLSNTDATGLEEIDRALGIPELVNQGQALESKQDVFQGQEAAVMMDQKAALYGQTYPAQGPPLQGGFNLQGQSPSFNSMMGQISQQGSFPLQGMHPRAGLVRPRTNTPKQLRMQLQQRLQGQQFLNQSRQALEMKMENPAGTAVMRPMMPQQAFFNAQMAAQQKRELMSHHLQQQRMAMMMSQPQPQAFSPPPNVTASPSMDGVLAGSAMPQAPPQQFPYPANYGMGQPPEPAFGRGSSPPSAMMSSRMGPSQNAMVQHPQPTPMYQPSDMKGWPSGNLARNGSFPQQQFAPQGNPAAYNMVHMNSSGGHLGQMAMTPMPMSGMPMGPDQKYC
E coli growth-1 = inhibitors of Escherichia coli growth | OD600 absorbance (no concentration beside the values) | AID 1053175 | OD600, 23 h; stronger effect = lower value | 330,000 tested, 0.21% active;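 active = OD600 absorbance below the run mean of sample wells minus 3.6 SD, in any replicate, cut at about 0.56 in these data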
AddAB inh = less growth of phage-infected E. coli with AddAB. E. coli expressing H. pylori AddAB, absorbance growth. AID 435030. inhibition, % at 11.9 µM. 330,000 tested, 0.29% active; in the data active = inhibition above about 12%;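 note: 0% = vehicle wells of infected cells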
E coli growth-2 = reduces bacterial viability in AddAB counter-screen. E. coli V3065 growth, OD600 absorbance, 18 h. inhibition, % at 11.9 µM. 330,000 tested, 0.27% active. AID 449728;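 active = inhibition above the campaign's mean inhibition across all tested compounds plus 3 SD, cut at about 9.9% in these data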;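 note: uninfected addAB+ strain grown without phage in ampicillin broth; 0% = DMSO wells and 100% = ciprofloxacin 0.95 µg/ml wells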
phage Ecoli inh = E. coli growth loss with phage present. growth absorbance. inhibition, % at 11.9 µM. 360,000 tested, 0.26% active. AID 651602; in the data active = inhibition above about 11%
AddAB conf = growth loss of T4-infected E. coli expressing H. pylori AddAB, confirmed | inhibition, % at 11.9 µM | 880 tested, 64% active | E. coli V3065 expressing H. pylori AddAB, T4 phage, OD; T4 phage with gene 2 nonsense mutations | shares compounds with AddAB inh | AID 488942;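 active = mean inhibition above a set limit taken from the earlier primary screen, cut at about 13% in these data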;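 note: higher means less bacterial growth since AddAB block lets phage replicate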
RecBCD counter = counter-screen: growth loss of RecBCD+ E. coli with mutant T4 phage | E. coli V66 + mutant T4 phage, OD growth | 880 tested, 73% active | inhibition, % at 11.9 µM | shares compounds with AddAB inh | AID 488955;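 active = mean inhibition above the mean of solvent-only control wells plus 3 SD, cut at about 4% in these data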;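 note: optical density read after an 18 h incubation at 37 °C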
bact viab count = reduces bacterial viability, AddAB inhibitor counter-screen. absorbance (AddAB counterscreen). shares compounds with AddAB inh. AID 488956. inhibition, % at 11.9 µM. 880 tested, 35% active; in the data active = inhibition above about 25%
RecBCD conf = confirmation: growth loss of phage-infected RecBCD+ E. coli (RecBCD inhibitor screen); shares compounds with phage Ecoli inh; E. coli V66 + T4 2- phage, growth OD; inhibition, % at 11.9 µM; 890 tested, 45% active; AID 651982;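 active = mean inhibition over triplicates exceeding the hit threshold derived in the original primary screen, cut at about 11% in these data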
Ecoli viability = bacterial viability inhibition counter-screen for RecBCD. shares compounds with phage Ecoli inh. E. coli viability, absorbance (OD) growth. inhibition, % at 11.9 µM. 890 tested, 29% active; in the data active = inhibition above about 20%;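 note: E. coli strain V66 grown with compound alone and no phage infection; 0% = bacteria with DMSO vehicle only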
AddAB counter = growth loss of phage-infected AddAB E. coli, RecBCD counter-screen; inhibition, % at 11.9 µM; 890 tested, 45% active; shares compounds with phage Ecoli inh; E. coli expressing H. pylori AddAB + T4 phage, OD growth; gene 2 mutant T4, recBCD-deleted host;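 active = mean inhibition above the solvent-only control wells' mean plus 3 SD, cut at about 22% in these data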;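 note: higher means less bacterial growth from phage killing when AddAB is blocked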
An asterisk follows results filed as active; . = no result given.

SMILES | Tat transport | p-CIP stab down | E coli growth-1 | AddAB inh | E coli growth-2 | phage Ecoli inh | AddAB conf | RecBCD counter | bact viab count | RecBCD conf | Ecoli viability | AddAB counter
[N-]=[N+]=CC(=O)c1ccnc(C(=O)C=[N+]=[N-])c1 | 6 | 5 | 0.56* | 31* | 38* | 18* | 57* | 22* | 43* | 20* | 21* | 49*
COc1cccc(C(=O)OCC(=O)c2ccc(S(=O)(=O)N3CCCCC3)cc2)c1OC | 4 | . | 0.68 | . | . | 2 | . | . | . | . | . | .
CC1=C(C(=O)N2CCOCC2)CC(CC(=O)NCCc2ccccn2)C(=O)N1Cc1ccc(F)cc1 (stereo unspecified) | . | . | . | . | . | 1 | . | . | . | . | . | .
CCc1nnc(NS(=O)(=O)c2ccc(N=Cc3c(C)[nH]n(-c4cccc(Cl)c4)c3=O)cc2)s1 | -13 | -2 | 0.62 | 24* | 16* | 11* | 9 | 4.8* | 14 | 10 | 7 | 31*
CCCOc1ccc(C(=O)NC(=S)N2CCN(c3cc4c(cc3F)c(=O)c(C(=O)O)cn4CC)CC2)cc1 | 62* | 15 | 0.084* | 99* | 97* | 98* | 103* | 101* | 105* | 103* | 103* | 101*
CCOC(=O)c1ccc(CC2SC(N)=NC2=O)cc1 (stereo unspecified) | -13 | -2 | 0.7 | 1 | 2 | 1 | . | . | . | . | . | .
COc1cc(C(=O)N2C(=O)CCC2=O)cc(OC)c1OC | -7 | -1 | 0.62 | 3 | 0 | 3 | . | . | . | . | . | .
COc1c(N2CCN(C(=S)Nc3ccc(F)cc3)C(C)C2)c(F)cc2c(=O)c(C(=O)O)cn(C3CC3)c12 (stereo unspecified) | 76* | -25 | 0.073* | 99* | 99* | 73* | 97* | 98* | 100* | 14* | 14 | 102*
NS(=O)(=O)c1ccc(NNC(=O)c2ccccc2)cc1 | -7 | -5 | 0.63 | 1 | 1 | 2 | . | . | . | . | . | .
CSc1sc(C)cc1/C=N/O | -3 | -4 | . | 4 | -2 | 1 | . | . | . | . | . | .
CCCCCC(CC(=O)NO)C(=O)NC(C(=O)N1CCCC1CO)C(C)C (stereo unspecified) | 31 | . | 0.47 | 22* | 22* | 25* | 19* | 24* | 15 | 18* | 19 | 21
CC(C)C[C@H](NC(=O)c1ccc(Cl)cc1Cl)C(=O)N1CCC[C@H]1C(=O)NCc1ccccc1 | . | . | . | . | . | 1 | . | . | . | . | . | .
O=C(O)COc1ccccc1C(Nc1cccnc1)c1cc(Cl)c2cccnc2c1O (stereo unspecified) | 11 | 1 | 0.65 | . | . | . | . | . | . | . | . | .
O=C(O)/C=C/c1ccc([N+](=O)[O-])o1 | 14 | -1 | 0.4* | 46* | 73* | 18* | 101* | 16* | 77* | 20* | 19 | 101*
O=C(Nc1nnc(-c2ccccc2)o1)c1ccc(Cl)cc1 | -13 | -16 | 0.33* | 13* | 7 | 24* | 33* | 27* | 21 | 18* | 20* | 20
COC(=O)c1ccc(CSc2nnnn2C)o1 | 0 | -1 | 0.73 | 2 | -3 | 1 | . | . | . | . | . | .
COc1cccc(/C=N/Nc2ncnc3scc(-c4ccccc4)c23)c1O | 0 | -5 | . | 15* | 17* | 11* | 1 | 12* | 6 | 2 | 6 | 18
CCOC(=O)C1=Nc2ccccc2C1=[N+]=[N-] | 11 | -6 | . | 98* | 96* | 91* | 100* | 98* | 101* | 98* | 99* | 101*
Cc1ccc(CN2CCN(Cc3nc(C(C)C)cs3)CC2CCO)cc1 (stereo unspecified) | 4 | -19 | 0.65 | 0 | 3 | -1 | . | . | . | . | . | .
O=[N+]([O-])c1ccc(/C=N/N=C/c2ccc([N+](=O)[O-])o2)o1 | -2 | -6 | . | . | . | 8 | . | . | . | . | . | .
CCn1cc(C(=O)NCc2cccnc2)c(=O)c2cc(F)c(N3CCN(C(=O)c4ccco4)CC3)cc21 | 10 | -16 | 0.051* | 95* | 94* | 21* | 98* | 10* | 99* | 13* | 14 | 103*
Nc1ncnc2c1ncn2[C@H]1CC[C@@H](CO)O1 | 14 | . | 0.36* | 76* | 75* | 53* | 94* | 48* | 89* | 60* | 55* | 88*
CCOc1ccc(C(=O)/C=C/c2ccc(OC)c(OC)c2)cc1 | 4 | 2 | 0.68 | 1 | -1 | 1 | . | . | . | . | . | .
Oc1c(C(Nc2nc3ccccc3s2)c2ccco2)ccc2cccnc12 (stereo unspecified) | -7 | -4 | 0.66 | 19* | 21* | 15* | 14* | 13* | 12 | 8 | 9 | 16
COc1ccc(C(=O)Nc2nc(C)cs2)cc1S(=O)(=O)N1CCCC1 | 2 | -8 | 0.71 | -2 | -1 | 2 | . | . | . | . | . | .
O=C(CSc1ccc(-c2ccccn2)nn1)c1ccccc1 | 1 | -2 | 0.6 | 13* | 12* | 14* | 10 | 11* | 10 | 8 | 7 | 24*
Cc1onc(-c2ccccc2)c1C(=O)OCC(=O)Nc1cc(S(=O)(=O)N2CCOCC2)ccc1Cl | 5 | 26 | 0.74 | 1 | -1 | 3 | . | . | . | . | . | .
Nc1[nH]c(=O)ncc1F | 0 | 6 | 0.68 | 28* | 19* | 29* | 45* | 20* | 44* | 32* | 24* | 52*
COc1cccc(/C=N/Nc2ncnc(Cl)c2N)c1O | 6 | 0 | . | 12* | 15* | 30* | 21* | 29* | 18 | 27* | 30* | 23*
